Measurements: PubChem BioAssay (NCATS)
Inconclusive results are not listed. Active and inactive are the calls of the source. Calls follow the shape of the dose curve; as a rule, active = well fitted curve in the direction sought with a large enough effect; inconclusive = small, poorly fitted or top-dose-only effect, or another doubt; inactive = no such curve, though single readings can be large; an effect the other way counts as inactive or inconclusive.

Experiments:
[1] = Quantitative High-Throughput drug screen in 47 multiple myeloma cell lines against the NCATS MIPE library collection: Karpas417_ECACC cell viability assay (AID 1918961); settings: Karpas417 myeloma viability, CellTiter-Glo ATP luminescence, 48 h; viability (% of DMSO): at 45.8 µM (top of the series)
Procedure, shortened: (§1)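 CellTiter-Glo ATP luminescence gave viability after 48 h compound treatment at 37C of 500 multiple myeloma cells per well. Normalisation used DMSO-only wells as 100% and media-only wells as 0% viability; primary qHTS of approved and investigational drugs.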

[2] = Quantitative High-Throughput drug screen in 47 multiple myeloma cell lines against the NCATS MIPE library collection: KHM11_PLB cell viability assay (AID 1918962); also: nearly all actives have a fitted effect of over 35% in size
Procedure, shortened: (§2)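 Myeloma cells (500 per well) were exposed to MIPE 4.0 compounds by pin transfer and incubated 48 hours at 37C, 5% CO2. Viability was read as ATP by CellTiter-Glo luminescence, normalised to DMSO (100%) and media-only (0%) wells.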

[3] = Quantitative High-Throughput drug screen in 47 multiple myeloma cell lines against the NCATS MIPE library collection: JIM3_ECACC cell viability assay (AID 1918963; also: nearly all actives have a fitted effect of over 35% in size)
Procedure, shortened: as §2

[4] = Quantitative High-Throughput drug screen in 47 multiple myeloma cell lines against the NCATS MIPE library collection: JIM1_ECACC cell viability assay (AID 1918964)
Procedure, shortened: (§3)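 Luminescent ATP measurement with CellTiter-Glo gives viability, scaled between DMSO-only wells (100%) and media-only wells (0%). Cells, 500 per well, faced library compounds for 48 hours at 37C.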

[5] = Quantitative High-Throughput drug screen in 47 multiple myeloma cell lines against the NCATS MIPE library collection: INA6_PLB cell viability assay (AID 1918965; also: nearly all actives have a fitted effect of over 55% in size)
Procedure, shortened: as §1

[6] = Quantitative High-Throughput drug screen in 47 multiple myeloma cell lines against the NCATS MIPE library collection: H1112_PLB cell viability assay (AID 1918967; also: nearly all actives have a fitted effect of over 30% in size)
Procedure, shortened: as §3

[7] = Quantitative High-Throughput drug screen in 47 multiple myeloma cell lines against the NCATS MIPE library collection: Karpas25_ECACC cell viability assay (AID 1918968; also: nearly all actives have a fitted effect of over 35% in size)
Procedure, shortened: as §3

[8] = Quantitative High-Throughput drug screen in 47 multiple myeloma cell lines against the NCATS MIPE library collection: KMS27_JCRB cell viability assay (AID 1918970); settings: KMS27 myeloma cells, CellTiter-Glo ATP viability, 48 h; viability (% of DMSO): at 45.8 µM (top of the series); also: nearly all actives have a fitted effect of over 30% in size
Procedure, shortened: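 Each line is seeded at 500 cells per well and treated with library compounds for 48 hours under 37 °C, 5% CO2. CellTiter-Glo is then added for 5 min at room temperature before median relative luminescence is recorded.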

[9] = Quantitative High-Throughput drug screen in 47 multiple myeloma cell lines against the NCATS MIPE library collection: KMS12BM_JCRB cell viability assay (AID 1918971); also: nearly all actives have a fitted effect of over 35% in size
Procedure, shortened: (§4)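 Relative luminescence from CellTiter-Glo served as the viability signal, referenced to DMSO-treated (100%) and cell-free medium (0%) controls. Treatment lasted 48 hours at 37C with 500 cells per well.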

[10] = Quantitative High-Throughput drug screen in 47 multiple myeloma cell lines against the NCATS MIPE library collection: KMS12PE_JCRB cell viability assay (AID 1918972); also: nearly all actives have a fitted effect of over 30% in size
Procedure, shortened: as §1

[11] = Quantitative High-Throughput drug screen in 47 multiple myeloma cell lines against the NCATS MIPE library collection: KMS20_JCRB cell viability assay (AID 1918973); also: nearly all actives have a fitted effect of over 45% in size
Procedure, shortened: as §3

[12] = Quantitative High-Throughput drug screen in 47 multiple myeloma cell lines against the NCATS MIPE library collection: KMS26_JCRB cell viability assay (AID 1918975); also: nearly all actives have a fitted effect of over 45% in size
Procedure, shortened: as §4

[13] = Quantitative High-Throughput drug screen in 47 multiple myeloma cell lines against the NCATS MIPE library collection: MMM1_PLB cell viability assay (AID 1918976); also: nearly all actives have a fitted effect of over 35% in size
Procedure, shortened: (§5)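 ATP-based CellTiter-Glo luminescence after 48 h drug exposure (37 °C, 5% CO2) of 500 myeloma cells per well. DMSO-only wells set 100% viability, media-only wells 0%; MIPE 4.0 library added by pin tool.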

[14] = Quantitative High-Throughput drug screen in 47 multiple myeloma cell lines against the NCATS MIPE library collection: MOLP8_DSMZ cell viability assay (AID 1918977); also: nearly all actives have a fitted effect of over 45% in size
Procedure, shortened: as §5

[15] = Quantitative High-Throughput drug screen in 47 multiple myeloma cell lines against the NCATS MIPE library collection: NCIH929_DSMZ cell viability assay (AID 1918978); also: nearly all actives have a fitted effect of over 35% in size
Procedure, shortened: as §5

[16] = Quantitative High-Throughput drug screen in 47 multiple myeloma cell lines against the NCATS MIPE library collection: MM1S_ATCC cell viability assay (AID 1918980); also: nearly all actives have a fitted effect of over 45% in size
Procedure, shortened: as §5

[17] = Quantitative High-Throughput drug screen in 47 multiple myeloma cell lines against the NCATS MIPE library collection: MM1R_ATCC cell viability assay (AID 1918981); also: nearly all actives have a fitted effect of over 35% in size
Procedure, shortened: as §5

[18] = Quantitative High-Throughput drug screen in 47 multiple myeloma cell lines against the NCATS MIPE library collection: JJN3_DSMZ cell viability assay (AID 1918966; also: nearly all actives have a fitted effect of over 50% in size)
Procedure, shortened: as §3

[19] = Quantitative High-Throughput drug screen in 47 multiple myeloma cell lines against the NCATS MIPE library collection: OCIMY1_PLB cell viability assay (AID 1918979); also: nearly all actives have a fitted effect of over 35% in size
Procedure, shortened: as §5

Measured: Potency
Potency is read from the fitted curve at half-maximal effect.

COc1cc(CCc2cc(NC(=O)c3ccc(N4C[C@@H](C)N[C@@H](C)C4)cc3)n[nH]2)cc(OC)c1
active: [1] 2350 nM | [2] 9350 nM | [3] 14800 nM | [4] 2350 nM | [5] 9350 nM | [6] 11800 nM | [7] 16600 nM | [8] 18700 nM | [9] 11800 nM | [10] 16600 nM | [11] 4690 nM | [12] 20900 nM | [13] 16600 nM | [14] 18700 nM | [15] 10500 nM | [16] 20900 nM | [17] 26400 nM

Nc1nc(N)c2nc(-c3cccc(O)c3)c(-c3cccc(O)c3)nc2n1
active: [1] 1320 nM | [2] 3320 nM | [3] 9350 nM | [4] 1870 nM | [5] 2350 nM | [18] 18700 nM | [6] 7430 nM | [7] 4690 nM | [8] 4180 nM | [10] 13200 nM | [11] 7430 nM | [13] 20900 nM | [14] 26400 nM | [15] 4180 nM | [16] 14800 nM | [17] 18700 nM

COc1cccc2c1C(=O)c1c(O)c3c(c(O)c1C2=O)C[C@@](O)(C(C)=O)C[C@H]3O[C@H]1C[C@H](N)[C@H](O)[C@H](C)O1
active: [1] 46.9 nM | [2] 235 nM | [3] 93.5 nM | [4] 74.3 nM | [5] 33.2 nM | [18] 105 nM | [6] 209 nM | [7] 37.2 nM | [8] 37.2 nM | [10] 66.2 nM | [11] 52.6 nM | [12] 296 nM | [13] 166 nM | [14] 132 nM | [15] 46.9 nM | [19] 332 nM | [16] 46.9 nM | [17] 26.4 nM

Cn1cc(-c2cnn3c(N)c(Br)c([C@H]4CCCNC4)nc23)cn1
active: [1] 132 nM | [2] 526 nM | [3] 1870 nM | [4] 118 nM | [5] 662 nM | [18] 590 nM | [6] 2640 nM | [7] 662 nM | [8] 1480 nM | [9] 2960 nM | [10] 3720 nM | [11] 1480 nM | [12] 8330 nM | [13] 662 nM | [14] 833 nM | [15] 833 nM | [16] 332 nM | [17] 209 nM

C[C@@]12C(=O)OC(=O)[C@@]1(C)C1CCC2O1
active: [1] 2960 nM | [2] 2350 nM | [3] 1870 nM | [4] 662 nM | [5] 2640 nM | [18] 662 nM | [7] 1180 nM | [8] 2090 nM | [9] 1660 nM | [10] 1870 nM | [11] 2640 nM | [12] 2090 nM | [13] 1870 nM | [14] 3720 nM | [15] 2640 nM | [19] 5260 nM | [16] 1660 nM | [17] 2350 nM

CO[C@@H]1[C@@H](O)[C@H](O)[C@@H](n2c3c(Cl)cccc3c3c4c(c5c6cccc(Cl)c6[nH]c5c32)C(=O)NC4=O)O[C@@H]1CO
active: [1] 1320 nM | [2] 1180 nM | [3] 1480 nM | [4] 526 nM | [5] 187 nM | [18] 9350 nM | [7] 590 nM | [8] 118 nM | [9] 469 nM | [10] 743 nM | [12] 2640 nM | [13] 5900 nM | [14] 2350 nM | [15] 833 nM | [19] 2350 nM | [16] 372 nM | [17] 526 nM

COc1cc2c(cc1OC)[C@@H]1C(=O)c3ccc4c(c3O[C@@H]1CO2)C=CC(C)(C)O4
active: [1] 209 nM | [2] 4180 nM | [3] 8330 nM | [4] 1180 nM | [5] 1 nM | [18] 9350 nM | [6] 29.6 nM | [9] 418 nM | [10] 372 nM | [11] 6620 nM | [12] 9350 nM | [13] 18.7 nM | [14] 11800 nM | [15] 662 nM | [16] 2960 nM

COc1cc(OC)cc(-c2ccc3ncc4ccc(=O)n(-c5ccc(N6CCNCC6)c(C(F)(F)F)c5)c4c3c2)c1
active: [1] 2350 nM | [2] 5900 nM | [3] 10500 nM | [4] 3720 nM | [5] 3720 nM | [18] 5900 nM | [7] 2960 nM | [8] 1660 nM | [9] 5260 nM | [10] 3720 nM | [11] 4180 nM | [12] 5900 nM | [13] 7430 nM | [14] 4180 nM | [15] 3720 nM | [19] 14800 nM | [17] 4690 nM

CC(=O)ON=C1C(c2c(O)[nH]c3cc(Br)ccc23)=Nc2ccccc21
active: [1] 5260 nM | [2] 13200 nM | [3] 2960 nM | [4] 3720 nM | [5] 935 nM | [18] 20900 nM | [7] 2640 nM | [8] 6620 nM | [9] 14800 nM | [10] 1480 nM | [13] 20900 nM | [14] 13200 nM | [15] 2090 nM | [17] 16600 nM
